MOR-DOR ag: agonists of human mu-delta opioid receptor heterodimerization; cells, OPRM1-OPRD1 heterodimerization, luminescence; P35372+P41143; AID 504326; 340,000 tested, 0.3% active; activation, % at 9.3 µM; in the data active means activation above about 18%;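 further: 0% = vehicle-treated cells and 100% = reference agonist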
OPRM1-OPRD1 inv: mu-delta opioid heterodimer inverse agonism. cell-based MOR-DOR heterodimer luminescence. inhibition, % at 9.3 µM. 340,000 tested, 0.21% active; in the data active means inhibition above about 22%, passing the limit was not always enough;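 further: 0% = cells with DMSO and 100% = wells without cells with DMSO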
HTR5A inv ctr: inverse agonist of human HTR5A in OPRM1-OPRD1 counter-screen. P47898. HTR5A cell line, luminescence, inverse agonism. inhibition, % at 9.3 µM. 340,000 tested, 0.083% active. AID 504634; in the data active means inhibition mostly above about 23%, no sharp cut-off; inactive means mostly below about 18%;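 further: 0% = cells with DMSO and 100% = no-cell wells with DMSO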
Target sequence (P47898 whole entry, looked up): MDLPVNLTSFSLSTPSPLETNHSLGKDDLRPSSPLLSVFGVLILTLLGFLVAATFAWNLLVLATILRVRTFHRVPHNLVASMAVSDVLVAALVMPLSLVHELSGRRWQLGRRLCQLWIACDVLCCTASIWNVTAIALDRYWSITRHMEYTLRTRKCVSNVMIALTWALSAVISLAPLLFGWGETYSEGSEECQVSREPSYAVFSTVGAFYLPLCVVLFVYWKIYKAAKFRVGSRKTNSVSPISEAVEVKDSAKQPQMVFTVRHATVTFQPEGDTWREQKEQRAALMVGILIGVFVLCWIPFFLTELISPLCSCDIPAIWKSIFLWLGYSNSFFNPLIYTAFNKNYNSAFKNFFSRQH
HTR5A ag: counter-screen for OPRM1-OPRD1 agonists: human HTR5A agonism | P47898 | HTR5A agonist assay, luminescence, cell-based | activation, % at 9.3 µM | 340,000 tested, 0.61% active; in the data active means activation mostly above about 9.5%, no sharp cut-off; inactive means mostly below about 7.6%;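 further: 0% = cells with vehicle only and 100% = reference agonist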
* hit, by the source's call. Shown are actives, neighbours in structure and some others; about 1.1% of the full set was active somewhere.

SMILES	MOR-DOR ag	OPRM1-OPRD1 inv	HTR5A inv ctr	HTR5A ag
CCC(C)[C@H]1COCCS(=O)(=O)N1Cc1ccc(Br)cc1 (stereo not given in full)	2.1	-11.9	-6.0	1.5
CC(=O)N1CCN(C(=O)COC(=O)/C=C/c2ccc(C(F)(F)F)cc2)CC1	-2.6	10.2	22.4	14.0*
O=C(NCCc1ccccc1)C(c1cccs1)N(C(=O)c1csnn1)C1CC1 (stereo not given)	-2.1	11.3	5.0	-1.9
Cc1ccccc1NC(=O)COc1coc(CN2CCCc3ccccc32)cc1=O	2.0	-11.0	9.1	-3.6
CC(=O)C1=C(O)C(=O)N(Cc2cccnc2)C1c1ccccc1 (stereo not given)	-0.5	2.8	-24.1	-8.0
COCCn1c(SCC(=O)NCc2ccccc2)nc2ccccc21	2.5	-20.6	-7.6	2.6
Cc1ccsc1C(=O)Nc1cc(C(C)(C)C)nn1-c1ccccc1	0.5	-2.8	21.9	13.6*
CCc1nnc(NS(=O)(=O)c2ccc(NS(=O)(=O)c3ccccc3[N+](=O)[O-])cc2)s1	-1.7	7.8	-0.6	0.1
CCN(C(=O)CSc1ncccc1C(=O)OC(C)C)c1cccc(C)c1	-0.9	4.5	-13.4	11.3*
C=CCn1c(SCC(=O)Nc2ccc(-c3nc4ccc(C)cc4s3)cc2)nnc1-c1ccccc1	19.9*	-105.4	15.7	5.5
Cc1cc(C)cc(NC(=O)C(Nc2ccccc2)c2ccccc2)c1 (stereo not given)	10.9	-50.7	-9.7	12.4*
O=C(CSc1nc2ccc(NC(=O)CSc3nnnn3Cc3ccccc3)cc2s1)Nc1ccccc1	4.0	-23.3	-32.4	14.2*
NC(=O)CSc1nnc(-c2ccco2)n1-c1ccccc1	-1.8	8.9	10.2	-2.7
CCOc1ccc(C2/C(=C(/O)c3ccc4c(c3)CC(C)O4)C(=O)C(=O)N2CCCn2ccnc2)cc1OCC (stereo not given)	-3.3	17.0	8.4	0.0
O=C1c2cccc3cccc(c23)C(=O)N1c1ccc(O)cc1	1.8	-8.9	7.9	-2.1
Cc1ccc(NC(=O)/C=N/OCC(=O)NCc2ccccc2Cl)cc1	-1.8	9.8	-39.7	13.9*
COC(=O)c1sc(N)c(C(=O)OC)c1COC(=O)c1c(C)noc1C	-10.1	46.1*	45.8*	-10.8
COc1cccc(CNC(=O)C(=O)NCC2CCCO2)c1 (stereo not given)	1.9	-10.5	-29.6	13.7*
CCOC(=O)c1cc2sc(C)cc2n1CC(=O)N1CCOCC1	0.2	-1.4	9.5	-4.1
CCOc1ccc(C(=O)Nc2cccc([N+](=O)[O-])c2)cc1Br	3.8	-18.5	-22.1	9.2*
COc1cc(C2CC(c3cccs3)=NN2C(=O)CCl)ccc1OC(F)F (stereo not given)	74.3*	-414.4	-143.9	59.3*
CCCCN(C)CCNC(=O)c1ccc2c(c1)NC(=O)C(N1CCCCC1)S2 (stereo not given)	-0.6	3.4	-24.9	12.5*
O=C1C(SCCO)=C(SCCO)C(=O)c2ccccc21	1.4	-7.5	40.8*	-10.3
COc1ccccc1CNC(=O)N1CCN(c2ccccc2Cl)CC1	1.0	-6.4	-14.0	-2.1
COc1ccccc1NC(=O)COC(=O)c1cc([N+](=O)[O-])ccc1N1CCCC1	-3.9	15.7	0.7	-0.3
SMILES	MOR-DOR ag	OPRM1-OPRD1 inv	HTR5A inv ctr	HTR5A ag
COCC(C)n1c(C)cc(C(=O)COC(=O)c2c(C)nn(-c3ccccc3)c2C)c1C (stereo not given)	2.7	-15.3	-22.6	10.4*
COc1cc(NS(=O)(=O)c2ccc(C)cc2)c2ncccc2c1	-8.7	47.3*	18.2	-3.4
Cn1c(C(=O)NCc2ccccn2)cc2c(=O)n(C)c3ccccc3c21	-2.6	13.4	-36.3	13.1*
CCC1Nc2ncnc(N3CCN(c4ccccc4)CC3)c2N(Cc2ccccc2)C1=O (stereo not given)	-13.1	59.9*	49.0*	-11.7
O=C(NCCCCNC(=O)c1cccnc1Cl)c1cccnc1Cl	-0.4	1.4	15.8	2.4
N#Cc1ccccc1OCC(=O)OCC(=O)NC1CC1	-1.9	7.3	12.3	-4.9
O=C(O)COc1ccccc1/C=N/NC(=O)c1cc(-c2ccccc2)nc2ccccc12	-1.2	6.6	22.1	-3.9
COc1ccc2c(CC(=O)NC(Cc3ccc(Cl)cc3)C(=O)O)cc(=O)oc2c1C (stereo not given)	-0.9	3.9	-3.6	1.0
COc1ccc(N2CC(O)(c3ccc(C)cc3)[N+]3=C2CCCC3)cc1 (stereo not given)	-2.7	12.5	-36.6	13.2*
Cc1cccc(NC(=O)c2cc(C)nc3ccccc23)c1	-1.5	6.6	-50.0	14.2*
CNC[C@@H](Cc1ccccc1)NC[C@@H](CC1CCCCC1)NCCCc1ccccc1	23.0*	-126.0	-50.4	19.8*

Screening data from PubChem.
